Assay [1] is described as follows: compounds binding Alexa647 anti-His antibody – biochemical, small-molecule microarray, 635 nm fluorescence, artefact control for SMM control protein annotation, primary screen (AID 1128).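 Also: score merges feature fluorescence with signal-to-noise for each printed compound spot.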 The conditions noted are these: higher = more signal.
The test system of assay [2] is Human papillomavirus type 1a E7 protein (residues 1-88). The assay can be described thus: HPV1a E7 small-molecule binders, primary screen, biochemical, small-molecule microarray, residues 1-88, 635 nm (AID 1129). The conditions noted are these: small-molecule microarray binding, fluorescence 635 nm; higher = more signal.
In assay [3] the target is Focal adhesion kinase 1 (Homo sapiens) (UniProt Q05397). The assay can be described thus: PTK2 protein binding on printed compound slides – biochemical, small-molecule microarray, 635/667 nm fluorescence, BSA, DTT, primary screen (AID 1130).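 Also: composite of spot emission at 667 nm and signal to noise over triplicate slides.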 The conditions noted are these: 635 nm fluorescence, higher = more signal.
Chain of Focal adhesion kinase 1 (Homo sapiens) (Q05397 whole entry, looked up): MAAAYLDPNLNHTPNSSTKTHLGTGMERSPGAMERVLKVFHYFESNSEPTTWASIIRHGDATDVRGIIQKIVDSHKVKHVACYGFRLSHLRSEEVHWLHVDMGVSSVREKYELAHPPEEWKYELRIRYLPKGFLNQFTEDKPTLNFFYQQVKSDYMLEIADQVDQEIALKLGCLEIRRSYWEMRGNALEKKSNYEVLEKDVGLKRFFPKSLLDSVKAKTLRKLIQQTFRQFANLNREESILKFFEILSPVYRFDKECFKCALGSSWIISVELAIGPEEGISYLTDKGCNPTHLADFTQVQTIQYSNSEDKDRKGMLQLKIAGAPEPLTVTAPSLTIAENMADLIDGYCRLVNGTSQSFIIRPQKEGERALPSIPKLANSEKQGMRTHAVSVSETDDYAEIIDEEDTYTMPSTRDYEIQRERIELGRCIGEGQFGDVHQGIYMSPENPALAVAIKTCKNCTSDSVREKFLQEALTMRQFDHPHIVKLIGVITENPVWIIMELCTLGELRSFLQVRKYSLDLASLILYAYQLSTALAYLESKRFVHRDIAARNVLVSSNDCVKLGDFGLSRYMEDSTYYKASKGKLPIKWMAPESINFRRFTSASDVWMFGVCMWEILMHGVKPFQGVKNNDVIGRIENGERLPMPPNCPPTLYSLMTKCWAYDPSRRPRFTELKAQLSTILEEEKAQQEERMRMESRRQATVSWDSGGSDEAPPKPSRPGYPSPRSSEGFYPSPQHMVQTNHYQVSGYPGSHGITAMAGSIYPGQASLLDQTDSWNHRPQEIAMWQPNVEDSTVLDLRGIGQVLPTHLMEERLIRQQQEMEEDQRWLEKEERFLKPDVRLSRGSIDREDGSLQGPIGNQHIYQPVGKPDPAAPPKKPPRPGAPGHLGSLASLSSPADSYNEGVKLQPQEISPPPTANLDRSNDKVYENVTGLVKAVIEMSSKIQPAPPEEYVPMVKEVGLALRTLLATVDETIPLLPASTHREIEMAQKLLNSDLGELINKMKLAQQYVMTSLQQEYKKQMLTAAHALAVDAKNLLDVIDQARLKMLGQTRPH
The subject of assay [4] is Fibrinogen (Alexa647-labelled). The assay is described as follows: Alexa647-fibrinogen binding to printed small molecules – biochemical, small-molecule microarray, 635/667 nm fluorescence, artefact control for SMM control-protein annotation, profiling panel (AID 1131).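 Also: z-score merges 667 nm fluorescence with per-spot signal-to-noise over triplicate slides.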 As to conditions: fibrinogen-A647 binding fluorescence, higher = more signal.
In assay [5] the target is Follistatin (Homo sapiens) (UniProt P19883). The assay can be described thus: FST protein binding to printed compounds – biochemical, small-molecule microarray, 635/667 nm fluorescence, primary screen (AID 1132). The conditions noted are these: 635 nm fluorescence, higher = more signal.
Chain of Follistatin (Homo sapiens) (P19883 whole entry, looked up): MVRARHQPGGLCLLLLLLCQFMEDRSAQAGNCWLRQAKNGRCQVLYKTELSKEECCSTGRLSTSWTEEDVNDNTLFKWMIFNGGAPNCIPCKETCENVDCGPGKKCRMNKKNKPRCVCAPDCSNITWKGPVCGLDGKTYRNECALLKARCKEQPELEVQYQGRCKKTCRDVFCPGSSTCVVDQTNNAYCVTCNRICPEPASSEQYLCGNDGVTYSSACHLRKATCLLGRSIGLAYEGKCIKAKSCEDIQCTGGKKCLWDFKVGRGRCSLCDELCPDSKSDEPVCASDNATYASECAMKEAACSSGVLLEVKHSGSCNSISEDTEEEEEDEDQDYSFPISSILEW
Assay [6] deals with Fibroblast growth factor 2 (Homo sapiens) (UniProt P09038). The assay can be described thus: basic fibroblast growth factor binding to printed compounds – biochemical, small-molecule microarray, 635/667 nm fluorescence, primary screen (AID 1133). The conditions noted are these: FGF2, fluorescence 635/667, higher = more signal.
Chain of Fibroblast growth factor 2 (Homo sapiens) (P09038 whole entry, looked up): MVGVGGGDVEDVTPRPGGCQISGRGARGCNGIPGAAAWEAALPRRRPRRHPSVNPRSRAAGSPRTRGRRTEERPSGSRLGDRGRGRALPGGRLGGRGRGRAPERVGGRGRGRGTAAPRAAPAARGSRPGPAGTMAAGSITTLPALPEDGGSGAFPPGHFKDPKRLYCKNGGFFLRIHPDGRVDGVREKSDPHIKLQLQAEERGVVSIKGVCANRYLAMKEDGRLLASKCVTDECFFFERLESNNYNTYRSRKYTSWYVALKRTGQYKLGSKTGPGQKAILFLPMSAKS
Assay [7] is described as follows: JC-1 mitochondrial potential readout, lung cancer cells – cell-based, A549, JC-1 fluorescence, basal, 24 h, 100 nL, profiling panel (AID 1138).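 Also: A549 lung adenocarcinoma cells under basal conditions with no added stimulus; test concentration not given here.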 As to conditions: higher = more signal.
Another assay relates to Lefty1. The assay can be described thus: Lefty1 protein binding to printed compounds – biochemical, small-molecule microarray, 635/667 nm fluorescence, primary screen (AID 1139). As to conditions: fluorescence 635/667, higher = more signal.
Assay [8] deals with wheat germ agglutinin (Triticum aestivum), Alexa647-labelled. The assay can be described thus: Alexa647-WGA lectin binding to printed small molecules – biochemical, small-molecule microarray, 635/667 nm fluorescence, artefact control for SMM control-protein annotation, profiling panel (AID 1140).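 Also: score merges 667 nm feature emission with signal to noise over triplicate slides.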 As to conditions: WGA-A647 binding, 635 nm fluorescence, higher = more signal.
For assay [9], the target named is Luciferin 4-monooxygenase (Photinus pyralis) (UniProt P08659). The assay is described as follows: inhibition of purified Photinus pyralis luciferase – biochemical, luminescence, purified enzyme, 2006 set, primary screen (AID 1141).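 Also: cell-free assay with purified firefly luciferase at 100 ng per well in PBS; test concentration not given here.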 As to conditions: purified firefly luciferase, SteadyGlo luminescence, 30 min; higher = more signal, called active from +8 up or from −8 down.
Chain of Luciferin 4-monooxygenase (Photinus pyralis) (P08659 whole entry, looked up): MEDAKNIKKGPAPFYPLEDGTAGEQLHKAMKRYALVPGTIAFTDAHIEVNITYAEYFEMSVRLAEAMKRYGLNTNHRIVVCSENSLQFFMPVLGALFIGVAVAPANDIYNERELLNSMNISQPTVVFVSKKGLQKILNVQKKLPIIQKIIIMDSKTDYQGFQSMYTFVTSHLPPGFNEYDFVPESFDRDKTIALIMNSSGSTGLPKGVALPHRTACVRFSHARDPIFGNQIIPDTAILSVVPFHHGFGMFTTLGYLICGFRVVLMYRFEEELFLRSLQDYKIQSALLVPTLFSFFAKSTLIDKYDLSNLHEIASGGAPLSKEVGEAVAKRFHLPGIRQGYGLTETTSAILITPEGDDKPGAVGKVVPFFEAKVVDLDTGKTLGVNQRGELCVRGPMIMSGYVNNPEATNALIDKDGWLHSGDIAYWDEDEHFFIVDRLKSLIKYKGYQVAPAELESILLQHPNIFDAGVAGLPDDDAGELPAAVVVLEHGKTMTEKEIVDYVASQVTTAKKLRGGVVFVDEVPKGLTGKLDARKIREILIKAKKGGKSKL

For assay [10], the system named is Wnt5a (protein binding on small-molecule microarray). The assay can be described thus: small molecules binding Wnt5a protein – biophysical, small-molecule microarray, 635/667 nm fluorescence, primary screen (AID 1142).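 Also: fluorescence read at 667 nm with signal to noise per printed feature.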 As to conditions: 635 nm fluorescence, higher = more signal.
Assay [11] is described as follows: ATP-based viability of Huh7 replicon cells – cell-based, CellTiter-Glo luminescence, basal, 48 h, cytotoxicity control for HCV replication inhibitor project, primary screen (AID 1143).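 Also: Huh7 hepatoma cells carrying a hepatitis C replication reporter with no stimulus; test concentration not given here.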 The conditions noted are these: higher = more signal, called active from +8 up or from −8 down. For orientation: A replicon is a self-replicating genome or part of one, used to study replication in cells.

Assay [12] is described as follows: Pseudomonas biofilm growth suppression – PAO1 strain, BacTiter-Glo luminescence, LB-PBS, primary screen (AID 1144). As to conditions: P. aeruginosa PAO1 biofilm, 12 h, higher = more signal.
Assay [13] in a line: basal CRE-LacZ reporter activity in PC12 – cell-based, unstimulated, primary screen (AID 1145). As to conditions: no forskolin, luminescence, 4.5 h, higher = more signal, called active from +8 up or from −8 down.
A short description of assay [14]: forskolin-driven CRE-LacZ activity in PC12 – cell-based, CRE-LacZ reporter, forskolin-stimulated, primary screen (AID 1146).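 Also: PC12 cells with 6xCRE LacZ reporter stimulated by forskolin 10 µM; beta-galactosidase reporter signal reflecting CREB driven transcription.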 As to conditions: luminescence, 4.5 h, higher = more signal, called active from +8 up or from −8 down.
The target in assay [15] is Streptavidin (Streptomyces avidinii) (UniProt P22629). The assay can be described thus: compounds binding control protein streptavidin – biophysical, small-molecule microarray, 635/667 nm fluorescence, artefact control for SMM compound annotation, primary screen (AID 1147).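 Also: signal reflects streptavidin binding to arrayed compounds as a control protein.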 The conditions noted are these: higher = more signal.
Chain of Streptavidin (Streptomyces avidinii) (P22629 whole entry, looked up): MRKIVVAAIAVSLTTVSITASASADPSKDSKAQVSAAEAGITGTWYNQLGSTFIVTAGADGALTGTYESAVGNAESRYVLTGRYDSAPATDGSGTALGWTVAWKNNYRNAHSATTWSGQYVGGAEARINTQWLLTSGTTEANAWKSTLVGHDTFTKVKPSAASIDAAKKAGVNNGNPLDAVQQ
Assay [16] is described as follows: probe aInhba binding on compound microarray – biochemical, small-molecule microarray, 635/667 nm fluorescence, primary screen (AID 1148).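 Also: score merges 667nm spot fluorescence with signal-to-noise for antibody binding to printed compounds.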 As to conditions: higher = more signal.
Assay [17] concerns the target Torsin-1A (Homo sapiens) (UniProt O14656). The assay is described as follows: TOR1A wild-type binding on microarray – cell lysate, small-molecule microarray, lysate, 635/667 nm, primary screen (AID 1149). The conditions noted are these: COS7 hTOR1A-WT lysate, 635 nm fluorescence, higher = more signal.
For assay [18] the target is unchanged. The assay is described as follows: torsin A mutant lysate binding on microarrays – cell lysate, small-molecule microarray, COS7 lysate, 635/667 nm fluorescence, primary screen (AID 1150).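 Also: score pools 667 nm emission and signal to noise measuring lysate protein binding.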 The conditions noted are these: COS7 hTOR1A mutant lysate, 635 nm fluorescence, higher = more signal.
Assay [19] deals with Sonic hedgehog protein (Shh). The assay can be described thus: Sonic hedgehog microarray binding compounds – biochemical, small-molecule microarray, 635/667 nm fluorescence, primary screen (AID 1151).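 Also: Shh protein binding to compounds spotted on small-molecule microarray slides; score combines spot fluorescence intensity with signal-to-noise across triplicate slides.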 The conditions noted are these: 635 nm fluorescence, higher = more signal.

Active and inactive are the calls of the source. Unless noted, no rule for the calls is given here.

Chain of Torsin-1A (Homo sapiens) (O14656 whole entry, looked up): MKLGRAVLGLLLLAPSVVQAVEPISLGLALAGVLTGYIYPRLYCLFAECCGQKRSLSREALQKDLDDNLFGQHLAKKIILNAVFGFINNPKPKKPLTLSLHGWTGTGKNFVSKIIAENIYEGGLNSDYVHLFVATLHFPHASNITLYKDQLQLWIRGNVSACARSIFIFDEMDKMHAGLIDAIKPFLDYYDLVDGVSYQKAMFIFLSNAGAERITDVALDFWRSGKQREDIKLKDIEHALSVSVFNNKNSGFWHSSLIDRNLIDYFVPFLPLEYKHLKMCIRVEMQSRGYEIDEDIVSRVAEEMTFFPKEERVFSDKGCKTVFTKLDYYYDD

Regarding `CCc1cc2c(nc1CC)CCN(CCC(C)=NO[C@H](C)c1cn([C@@H]3COC[C@H]3O)nn1)C2`, the composite z-score in assay [1] was -0.0963; in assay [2] it was -0.139; in assay [3] it was -0.162; in [4] it was 0.522; in [5], 0.523; in [6], 0.305. Moreover, the composite z-score with Lefty1 was 0.204; in [8], 0.199; in assay [10], -0.0763; in [15], 0.383; in [16] it was -0.0963; with Torsin-1A (Homo sapiens) [17], 0.161. Moreover, the composite z-score is 0.292 with Torsin-1A (Homo sapiens) [18] and 0.282 in assay [19]. The z-score in assay [7] is 0.537; in assay [9], 0.221 (inactive); in assay [11] it was 0.401 (inactive); in assay [12], 1.7 (inactive); in assay [13] it was 0.238 (inactive); in assay [14] it was -0.183 (inactive).

For the compound `COC(=O)[C@H]1[C@@H](O)[C@@]2(O)c3ccccc3O[C@@]2(c2ccccc2)[C@@H]1c1ccccc1`, the composite z-score is 0.434 in assay [1]; 0.0845 in assay [2]; -0.257 in assay [3]; -0.842 in [4]; 0.101 in [5]; 0.352 in assay [6]. Besides, the composite z-score in the assay with Lefty1 was 0.285; in assay [8], 1.01; in assay [10], -0.113; in [15] it was -0.419; in assay [16], -0.0361; in the assay with Torsin-1A (Homo sapiens) [17] it was -0.225. For the same compound, the composite z-score was found to be 0.258 with Torsin-1A (Homo sapiens) [18] and 0.143 in [19]. Also, the z-score in [7] was 0.266; in [9], 0.487 (inactive); in [11], -0.359 (inactive); in assay [12] it was 0.576 (inactive); in assay [13] it was 1.57 (inactive); in assay [14] it was 0.0923 (inactive).

For the compound `COc1ccc(COC(=O)NN=C2C[C@@H](O)[C@@H](O)[C@@H]3[C@@H]4C(=O)N(C5CCCCC5)C(=O)[C@@H]4CC[C@H]23)cc1`, the composite z-score in assay [1] is -0.823; in [2], -0.552; in assay [3], -0.497; in assay [4], -0.439; in assay [5], -1.72; in assay [6], -1.04. For the same compound, the composite z-score in the assay with Lefty1 was -1.42; in [8], 0.778; in assay [10], -0.244; in assay [15] it was -0.332; in assay [16], -0.337; with Torsin-1A (Homo sapiens) [17] it was -0.0324. Moreover, the values for the composite z-score (in the assay with Torsin-1A (Homo sapiens) [18]; in assay [19]) were 0.408 and -1.61, respectively. In addition, the z-score in assay [7] was 0.195; in [9], -0.224 (inactive); in assay [11], -0.146 (inactive); in assay [12], 0.345 (inactive); in assay [13] it was 1.61 (inactive); in [14], -0.0264 (inactive).

In the case of `C#CCCCON=C1C[C@@H](O)[C@@H](O)[C@@H]2[C@@H]3C(=O)N(C(C)(C)C)C(=O)[C@@H]3CC[C@@H]12`, the composite z-score was -0.331 in assay [1]; -0.175 in assay [2]; 0.324 in assay [3]; 0.139 in assay [4]; -1.54 in assay [5]; -0.92 in assay [6]. The composite z-score with Lefty1 is -1.28; in [8] it was 0.171; in assay [10], 0.0416; in [15] it was 0.0462; in assay [16], -0.0762; with Torsin-1A (Homo sapiens) [17], -0.196. The composite z-score was 0.348 in the assay with Torsin-1A (Homo sapiens) [18] and -1.22 in [19]. Moreover, the z-score in assay [7] is -0.289; in assay [9], 0.648 (inactive); in assay [11] it was 0.536 (inactive); in assay [12] it was 0.945 (inactive); in assay [13] it was 0.785 (inactive); in assay [14] it was 0.262 (inactive).

As for `CO[C@@H]1C=CCC(=O)N2CCC[C@H]2C(=O)OC[C@@H](C)C(=O)OC[C@H]1C`, the composite z-score in [1] is 0.21; in assay [2], -0.565; in assay [3], -0.267; in assay [4], -0.294; in [5], 1.34; in assay [6] it was 1.33. Moreover, the composite z-score in the assay on Lefty1 was 0.925; in [8] it was -0.7; in assay [10] it was 0.172; in [15], -0.482; in [16], -0.0762; with Torsin-1A (Homo sapiens) [17], -0.0067. The composite z-score with Torsin-1A (Homo sapiens) [18] was determined as 0.652; in [19], 1.68. Also, the z-score in assay [7] is 2.01; in assay [9] it was -1.1 (inactive); in [11] it was -0.0949 (inactive); in assay [12] it was -1.23 (inactive); in assay [13] it was -0.0234 (inactive); in [14], 0.2 (inactive).

The values above are taken from PubChem BioAssay.
